In PubChem BioAssay (Tox21) one finds outcome, Potency and max activation data, which are given here for 11 molecules.

In test [1] the target is Thyrotropin-releasing hormone receptor (Homo sapiens) (UniProt P34981). In words: qHTS assay to identify small molecule agonists of the thyrotropin-releasing hormone receptor (TRHR) signaling pathway (AID 1346891; calls by dose curve; also: series mostly up to about 58 µM). In a few lines:
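Readout was intracellular calcium fluorescence in TRHR-Hek293 cells. Cells were incubated 18 h, dye-loaded 2 h at 37 °C, and treated with compound in agonist mode.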

The nature of test [2]: Human pregnane X receptor (PXR) small molecule agonists, qHTS cell viability counter screen (AID 1346977). Also: nearly all actives have a fitted effect of over 50% in size. In a few lines:
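In each well, the PXR reporter HepG2 line was checked for viability: CellTiter-Fluor reagent added 23hr post-dosing, fluorescence read after 1hr incubation at 37C.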

The nature of test [3]: Caspase-3/7 induction in HepG2 cells by small molecules, qHTS assay (AID 1346978). Also: nearly all actives have a fitted effect of over 15% in size. In a few lines:
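Wild-type HepG2 cells, 2,000/well, settled 5 hr at 37 C and 5% CO2, then compound-treated for 17 hr; caspase-3/7 activity read by luminescent Caspase-Glo 3/7 after 30 min at room temperature.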
In general terms: In qHTS, concentration-response curves come from the screen itself.

The nature of test [4]: Caspase-3/7 induction in CHO-K1 cells by small molecules, qHTS cell viability counter screen (AID 1346979). Also: nearly all actives have a fitted effect of over 35% in size. In a few lines:
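Following a 5hr settling period, CHO-K1 cells at 1,500 per well received DMSO-dissolved compounds. Cell viability was quantified 16hr later by CellTiter-Fluor fluorescence, measured after 1hr with reagent at 37C.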

Test [5] is described as follows: Caspase-3/7 induction in CHO-K1 cells by small molecules, qHTS assay (AID 1346980). Also: nearly all actives have a fitted effect of over 15% in size. In a few lines: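 Wild-type CHO-K1 cells exposed to compounds for 17hr at 37 C, 5% CO2. Caspase-3/7 activity then measured by Caspase-Glo 3/7 luminescence after 30min at room temperature.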
Test [6] is described as follows: Caspase-3/7 induction in HepG2 cells by small molecules, qHTS cell viability counter screen (AID 1346981). Also: series mostly up to about 92 µM; nearly all actives have a fitted effect of over 30% in size. The method, boiled down: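 Steps: seed 2,000 HepG2 cells per well; incubate 5 hr at 37 C; pin-add compounds in DMSO; incubate 16 hr; add CellTiter-Fluor; after 1 hr at 37 C and 5% CO2, read fluorescence.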
The target in test [7] is Nuclear receptor subfamily 1 group I member 2 (Homo sapiens) (UniProt O75469). In words: Human pregnane X receptor (PXR) small molecule agonists, qHTS assay (AID 1346982). Also: nearly all actives have a fitted effect of over 35% in size. The method, boiled down: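 Agonist mode qHTS: PXR-Luc HepG2 cells plated 5 hr before DMSO-dissolved compounds were pinned in, cultured 24 hr at 37 C, 5% CO2; ONE-Glo luminescence readout.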
Sequence of Nuclear receptor subfamily 1 group I member 2 (Homo sapiens) (O75469 whole entry, looked up): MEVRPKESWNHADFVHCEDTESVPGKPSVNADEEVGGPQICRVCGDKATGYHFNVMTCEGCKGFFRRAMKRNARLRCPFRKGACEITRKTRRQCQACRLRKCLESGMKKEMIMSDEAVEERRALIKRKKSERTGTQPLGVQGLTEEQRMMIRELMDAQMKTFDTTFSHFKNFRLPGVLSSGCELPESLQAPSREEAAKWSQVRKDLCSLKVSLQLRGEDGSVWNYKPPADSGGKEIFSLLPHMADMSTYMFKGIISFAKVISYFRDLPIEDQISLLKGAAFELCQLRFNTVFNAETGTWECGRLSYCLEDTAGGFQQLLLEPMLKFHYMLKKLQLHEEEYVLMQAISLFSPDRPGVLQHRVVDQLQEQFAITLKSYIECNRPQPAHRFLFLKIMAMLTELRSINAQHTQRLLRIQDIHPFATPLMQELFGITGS
Test [8] has as its target Cytochrome P450 2D6 (Homo sapiens) (UniProt P10635). Kind of test: Cytochrome P450 Family 2 Subfamily D Member 6 (CYP2D6) small molecule antagonists: luciferase reporter qHTS assay (AID 1671196). Also: nearly all actives have a fitted effect of over 50% in size. Also: potency is read from the fitted curve at half-maximal effect. The method, boiled down:
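P450-Glo format: CYP2D6 converts a proluciferin substrate to luciferin in an NADPH-driven reaction lasting 1 h at room temperature. Light output, proportional to CYP2D6 activity, reflects interference by test chemicals.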
(In a reporter assay the amount or activity of a reporter protein is the signal.)

For test [9], the target named is Cytochrome P450 2C19 (Homo sapiens) (UniProt P33261). Kind of test: Cytochrome P450 Family 2 Subfamily C Member 19 (CYP2C19) small molecule antagonists: luciferase reporter qHTS assay (AID 1671197). Also: nearly all actives have a fitted effect of over 65% in size. Also: potency is read from the fitted curve at half-maximal effect. The method, boiled down: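 Compounds were tested on CYP2C19 activity via proluciferin conversion to luciferin. The 37C, 1 h reaction followed NADPH addition; detection reagent stopped it.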
Sequence of Cytochrome P450 2C19 (Homo sapiens) (P33261 whole entry, looked up): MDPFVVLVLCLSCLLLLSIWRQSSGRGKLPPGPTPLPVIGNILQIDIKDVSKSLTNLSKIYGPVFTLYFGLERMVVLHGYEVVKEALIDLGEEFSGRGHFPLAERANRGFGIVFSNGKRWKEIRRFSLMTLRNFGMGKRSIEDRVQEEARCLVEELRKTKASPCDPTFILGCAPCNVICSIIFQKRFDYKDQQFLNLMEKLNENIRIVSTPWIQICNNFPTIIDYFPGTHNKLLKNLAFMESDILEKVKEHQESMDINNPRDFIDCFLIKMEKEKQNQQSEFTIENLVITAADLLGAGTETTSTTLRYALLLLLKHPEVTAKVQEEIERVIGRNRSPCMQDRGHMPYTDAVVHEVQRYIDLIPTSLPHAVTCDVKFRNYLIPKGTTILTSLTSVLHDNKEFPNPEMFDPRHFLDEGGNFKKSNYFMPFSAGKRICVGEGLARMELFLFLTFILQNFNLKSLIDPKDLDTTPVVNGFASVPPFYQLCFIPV

The target of test [10] is Cytochrome P450 1A2 (Homo sapiens) (UniProt P05177). In words: Cytochrome P450 Family 1 Subfamily A Member 2 (CYP1A2) small molecule antagonists: luciferase reporter qHTS assay (AID 1671199). Also: nearly all actives have a fitted effect of over 50% in size. Also: potency is read from the fitted curve at half-maximal effect. In a few lines:
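Inhibition of CYP1A2 conversion of proluciferin to luciferin, detected by luminescence. Reaction run 1 h at room temperature with NADPH regeneration after brief compound preincubation.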

Test [11] concerns the target Voltage-gated inwardly rectifying potassium channel KCNH2 (Homo sapiens) (UniProt Q12809). In words: Human Ether-a-go-go-Related Gene (hERG) channel small molecule antagonists: fluorescence cell-based qHTS assay (AID 1671200).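 Also: hERG-expressing U2OS cells given a thallium stimulus after FluxOR II dye loading; series mostly up to about 77 µM; nearly all actives have a fitted effect of over 50% in size.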 The method, boiled down:
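In this thallium-flux screen, overnight-cultured U2OS cells bearing the channel are dye-loaded in darkness for an hour, rested 10 min at room temperature, and then monitored kinetically at 480/540 nm for two minutes post-stimulus.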

The target of test [12] is Cytochrome P450 3A4 (Homo sapiens) (UniProt P08684). Kind of test: Cytochrome P450 Family 3 Subfamily A Member 4 (CYP3A4) small molecule antagonists: luciferase reporter qHTS assay (AID 1671201). The method, boiled down:
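CYP3A4 activity was followed with a P450-Glo proluciferin substrate. Test compounds in DMSO were preincubated 10 min; NADPH regeneration then ran 1 h, and light output was read 20 min after detection reagent.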

Test [13] concerns the target Nuclear receptor subfamily 1 group I member 2 (Rattus norvegicus) (UniProt Q9R1A7). Kind of test: Rat pregnane X receptor (rPXR) activation by small molecules, qHTS assay (AID 1346983). Also: nearly all actives have a fitted effect of over 20% in size. The settings on record: rPXR luciferase reporter cells, One-Glo luminescence, 24 h; hits give high values. In a few lines: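 Cell-based rPXR activation assay: rPXR cells, 2,000 per well, rested 5hr at 37 C, then exposed to compounds in DMSO for 24 hr at 37 C. Luciferase activity read by One-Glo luminescence after 30 min at room temperature.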

For test [14], the target named is Nuclear receptor subfamily 1 group I member 2 (Homo sapiens) (UniProt O75469). In words: CYP3A4 induction through human pregnane X receptor (PXR) by small molecules, qHTS assay (AID 1346984). Also: nearly all actives have a fitted effect of over 40% in size. In a few lines:
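Steps: seed DPX-2 cells, 5 hr at 37C; pin-transfer compounds; 24 hr at 37C; add Luciferin-IPA (3uM final), 3 hr at 37C; add One-Glo, 30 min RT; read luminescence.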

For test [15] the target is unchanged. Kind of test: Human pregnane X receptor (PXR) activation by small molecules, qHTS assay (AID 1346985). Also: nearly all actives have a fitted effect of over 40% in size. The method, boiled down:
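DPX-2 cells (HepG2 co-transfected with a PXR response element and a CYP3A4-promoter luciferase construct) were seeded at 2,000 per well, rested 5 hr at 37C, then exposed to DMSO-dissolved compounds for 24 hr. Activation was read as luciferase luminescence.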

Test [16] addresses Cytochrome P450 2C9 (Homo sapiens) (UniProt P11712). In words: Cytochrome P450 Family 2 Subfamily C Member 9 (CYP2C9) small molecule antagonists: luciferase reporter qHTS assay (AID 1671198). In a few lines:
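P450-Glo proluciferin substrate with CYP2C9 enzyme; 10 min RT preincubation, then NADPH regeneration 1 h at 37C; luciferin detection reagent 20 min RT, luminescence in relative luminescence units.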

Unmarked numbers belong to inactive results. Records with an inconclusive call do not appear. Activity calls are given as the source filed them. Unless noted, calls follow the shape of the dose curve; as a rule, active = well fitted curve in the direction sought with a large enough effect in the repeat runs; inconclusive = weak or mixed curves; inactive = no such curve, though single readings can be large; an effect the other way counts as inactive or inconclusive.
% is scaled to controls: 0 for no effect and ±100 for the full control effect.

Sequence of Cytochrome P450 3A4 (Homo sapiens) (P08684 whole entry, looked up): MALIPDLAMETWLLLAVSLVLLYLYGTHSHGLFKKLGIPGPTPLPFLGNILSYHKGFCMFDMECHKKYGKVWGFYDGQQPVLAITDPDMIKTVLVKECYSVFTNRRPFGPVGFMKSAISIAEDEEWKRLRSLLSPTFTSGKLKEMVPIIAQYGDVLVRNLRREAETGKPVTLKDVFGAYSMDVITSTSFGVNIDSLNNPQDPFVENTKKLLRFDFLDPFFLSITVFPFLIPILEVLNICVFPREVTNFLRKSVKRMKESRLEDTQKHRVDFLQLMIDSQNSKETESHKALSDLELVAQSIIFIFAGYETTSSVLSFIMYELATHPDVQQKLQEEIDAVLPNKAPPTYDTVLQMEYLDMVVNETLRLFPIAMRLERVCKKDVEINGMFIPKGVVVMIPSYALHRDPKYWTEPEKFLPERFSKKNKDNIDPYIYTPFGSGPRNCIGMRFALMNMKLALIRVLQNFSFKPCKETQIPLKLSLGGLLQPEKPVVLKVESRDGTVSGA
Sequence of Cytochrome P450 2C9 (Homo sapiens) (P11712 whole entry, looked up): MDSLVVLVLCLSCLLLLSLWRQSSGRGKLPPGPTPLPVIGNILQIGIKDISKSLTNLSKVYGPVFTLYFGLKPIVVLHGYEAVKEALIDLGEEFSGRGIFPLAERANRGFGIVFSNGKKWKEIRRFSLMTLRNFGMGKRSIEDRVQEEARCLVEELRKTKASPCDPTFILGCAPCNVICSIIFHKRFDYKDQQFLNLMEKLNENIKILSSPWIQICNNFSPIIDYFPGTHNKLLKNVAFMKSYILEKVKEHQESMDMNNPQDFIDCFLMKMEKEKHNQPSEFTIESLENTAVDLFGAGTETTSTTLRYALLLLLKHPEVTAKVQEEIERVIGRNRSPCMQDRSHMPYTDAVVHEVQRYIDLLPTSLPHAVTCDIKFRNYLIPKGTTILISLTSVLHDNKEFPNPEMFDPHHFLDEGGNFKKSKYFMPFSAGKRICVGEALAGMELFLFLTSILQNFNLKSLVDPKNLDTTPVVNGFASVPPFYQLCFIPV
Sequence of Nuclear receptor subfamily 1 group I member 2 (Rattus norvegicus) (Q9R1A7 whole entry, looked up): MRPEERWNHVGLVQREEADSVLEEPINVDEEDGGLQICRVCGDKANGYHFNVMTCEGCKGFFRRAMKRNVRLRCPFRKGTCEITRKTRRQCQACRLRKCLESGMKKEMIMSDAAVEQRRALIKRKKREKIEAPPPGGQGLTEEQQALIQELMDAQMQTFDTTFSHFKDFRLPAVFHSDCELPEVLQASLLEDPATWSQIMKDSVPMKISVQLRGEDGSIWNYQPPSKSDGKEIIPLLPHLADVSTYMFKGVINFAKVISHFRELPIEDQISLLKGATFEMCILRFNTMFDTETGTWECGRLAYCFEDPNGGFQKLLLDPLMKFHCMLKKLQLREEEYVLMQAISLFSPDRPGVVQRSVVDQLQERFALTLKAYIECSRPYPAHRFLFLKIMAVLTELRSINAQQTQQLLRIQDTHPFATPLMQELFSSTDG
Sequence of Voltage-gated inwardly rectifying potassium channel KCNH2 (Homo sapiens) (Q12809 whole entry, looked up): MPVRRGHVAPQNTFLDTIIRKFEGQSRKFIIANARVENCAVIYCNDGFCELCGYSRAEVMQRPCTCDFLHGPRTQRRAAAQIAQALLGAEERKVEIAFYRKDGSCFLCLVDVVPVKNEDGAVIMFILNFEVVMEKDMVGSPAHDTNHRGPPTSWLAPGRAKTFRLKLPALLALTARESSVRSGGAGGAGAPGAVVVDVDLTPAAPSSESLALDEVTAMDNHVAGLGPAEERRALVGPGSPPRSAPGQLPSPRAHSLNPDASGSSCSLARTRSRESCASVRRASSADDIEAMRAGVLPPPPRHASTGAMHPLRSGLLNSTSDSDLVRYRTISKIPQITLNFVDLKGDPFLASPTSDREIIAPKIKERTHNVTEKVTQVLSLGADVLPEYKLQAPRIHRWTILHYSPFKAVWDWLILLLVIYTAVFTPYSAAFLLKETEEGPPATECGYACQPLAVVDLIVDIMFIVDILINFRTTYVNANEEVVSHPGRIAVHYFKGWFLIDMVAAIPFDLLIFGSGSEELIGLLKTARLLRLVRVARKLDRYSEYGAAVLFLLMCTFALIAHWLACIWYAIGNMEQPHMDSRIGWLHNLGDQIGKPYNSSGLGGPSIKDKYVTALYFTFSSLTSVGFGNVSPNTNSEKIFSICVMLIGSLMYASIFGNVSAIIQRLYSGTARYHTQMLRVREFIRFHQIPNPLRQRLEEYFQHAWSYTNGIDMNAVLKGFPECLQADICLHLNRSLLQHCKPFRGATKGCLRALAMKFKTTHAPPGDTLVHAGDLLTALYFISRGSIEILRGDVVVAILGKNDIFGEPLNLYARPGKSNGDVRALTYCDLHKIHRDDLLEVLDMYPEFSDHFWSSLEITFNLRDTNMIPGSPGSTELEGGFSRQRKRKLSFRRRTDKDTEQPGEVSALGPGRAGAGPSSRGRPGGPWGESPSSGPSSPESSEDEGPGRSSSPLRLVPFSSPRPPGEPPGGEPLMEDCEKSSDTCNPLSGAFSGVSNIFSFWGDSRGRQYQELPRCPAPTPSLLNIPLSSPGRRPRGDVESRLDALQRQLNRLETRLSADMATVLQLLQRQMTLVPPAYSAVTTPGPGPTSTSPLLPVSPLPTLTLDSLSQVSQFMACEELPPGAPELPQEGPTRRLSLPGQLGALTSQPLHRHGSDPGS
Sequence of Cytochrome P450 1A2 (Homo sapiens) (P05177 whole entry, looked up): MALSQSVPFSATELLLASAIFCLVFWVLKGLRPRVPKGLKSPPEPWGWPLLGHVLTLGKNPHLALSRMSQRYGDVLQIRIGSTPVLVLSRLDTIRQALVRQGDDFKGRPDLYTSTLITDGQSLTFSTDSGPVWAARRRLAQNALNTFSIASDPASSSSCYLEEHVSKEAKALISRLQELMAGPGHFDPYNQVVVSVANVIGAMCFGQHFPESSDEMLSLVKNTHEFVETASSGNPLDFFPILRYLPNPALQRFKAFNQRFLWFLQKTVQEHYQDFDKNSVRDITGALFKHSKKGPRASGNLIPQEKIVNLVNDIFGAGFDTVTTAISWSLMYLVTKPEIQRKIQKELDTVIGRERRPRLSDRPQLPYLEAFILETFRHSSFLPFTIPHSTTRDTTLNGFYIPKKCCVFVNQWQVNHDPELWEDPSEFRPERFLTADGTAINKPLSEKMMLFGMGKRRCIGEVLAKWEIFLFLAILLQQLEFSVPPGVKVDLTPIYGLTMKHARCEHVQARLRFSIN
Sequence of Thyrotropin-releasing hormone receptor (Homo sapiens) (P34981 whole entry, looked up): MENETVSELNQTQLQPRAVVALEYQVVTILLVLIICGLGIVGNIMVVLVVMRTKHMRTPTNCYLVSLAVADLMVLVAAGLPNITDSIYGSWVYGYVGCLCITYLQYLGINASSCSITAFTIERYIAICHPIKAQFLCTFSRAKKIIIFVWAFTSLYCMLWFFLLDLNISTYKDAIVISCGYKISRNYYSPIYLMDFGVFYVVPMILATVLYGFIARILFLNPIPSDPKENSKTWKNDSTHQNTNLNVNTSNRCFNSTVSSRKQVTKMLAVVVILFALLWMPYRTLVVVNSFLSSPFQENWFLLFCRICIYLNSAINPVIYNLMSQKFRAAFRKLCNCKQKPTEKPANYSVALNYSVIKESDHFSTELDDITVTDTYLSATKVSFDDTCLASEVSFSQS
Sequence of Cytochrome P450 2D6 (Homo sapiens) (P10635 whole entry, looked up): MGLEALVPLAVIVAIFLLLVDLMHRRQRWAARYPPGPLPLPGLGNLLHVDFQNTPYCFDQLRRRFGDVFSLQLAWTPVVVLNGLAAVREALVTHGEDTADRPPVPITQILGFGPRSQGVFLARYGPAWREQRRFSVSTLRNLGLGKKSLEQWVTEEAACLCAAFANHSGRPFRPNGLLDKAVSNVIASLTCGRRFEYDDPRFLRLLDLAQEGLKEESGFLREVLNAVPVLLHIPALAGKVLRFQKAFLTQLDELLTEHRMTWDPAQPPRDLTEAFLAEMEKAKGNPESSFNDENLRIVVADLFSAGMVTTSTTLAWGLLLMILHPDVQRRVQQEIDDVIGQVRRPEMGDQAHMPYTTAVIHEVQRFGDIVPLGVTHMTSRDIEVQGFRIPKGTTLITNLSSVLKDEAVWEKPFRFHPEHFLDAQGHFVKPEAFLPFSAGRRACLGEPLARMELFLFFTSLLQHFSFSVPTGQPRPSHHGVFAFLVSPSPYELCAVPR

Consider `CCCCCCOC(=O)CC`, for which the call in test [1] and in test [5] was inactive. For the same molecule, the Potency entry in [2], in test [3], in test [4], in test [6], in test [7] and in test [8] was “inactive” each time. In addition, the Potency entry in test [9], in test [10], in test [11] and in test [12] was “inactive” each time.
Consider `CCCCN`, for which the molecule was classed as inactive in [1] and in test [5]. In addition, the Potency result in test [2], in test [3], in test [4], in test [6], in [7] and in test [10] was “inactive” in each case. For the same molecule, the Potency entry in test [11] and in test [12] was “inactive” throughout.
Turning to `CCc1ccc(C=O)cc1`, the result in [1] and in [5] was inactive. Further, the Potency entry in test [2], in test [3], in [4], in test [6], in test [7] and in test [8] was “inactive” throughout. For the same molecule, the Potency entry in [9], in test [11] and in test [12] was “inactive” each time.
For the molecule `CC1COc2ccccc2N1` (stereo not drawn), the call in test [1] and in test [5] was inactive. For the same molecule, the Potency entry in test [2], in [3], in [4], in [6], in test [7] and in test [8] was “inactive” throughout. Besides, the Potency result in [11] and in test [12] was “inactive” each time. Further, the Potency in test [9] is 44.8 µM (active); in [10], 31.7 µM (active).
For the molecule `O=C(OCC(COC(=O)c1cccnc1)(COC(=O)c1cccnc1)COC(=O)c1cccnc1)c1cccnc1`, the call in test [1] and in test [5] was inactive. The Potency entry in test [2], in test [3], in test [4], in test [6], in test [7] and in test [8] was “inactive” throughout. In addition, the Potency result in test [9], in test [10] and in test [11] was “inactive” each time.
On to `O=C(NCC(O)CO)c1c(I)c(C(=O)NCC(O)CO)c(I)c(N(CCO)C(=O)CO)c1I` (stereo not drawn), for which the molecule was classed as inactive in [1] and in test [5]. Further, the Potency entry in test [2], in test [3], in test [4], in test [6] and in test [11] was “inactive” throughout. For the same molecule, the max activation in [13] is -4.62%.
For `CCCCNc1ccc(C(=O)OCCN(C)C)cc1`, the molecule was classed as inactive in [1] and in test [5]. In addition, the Potency result in [2], in test [3], in test [4], in test [6] and in test [11] was “inactive” each time. The max activation in test [13] was -1.52%.
In the case of `CCOC(=O)[C@H](CCc1ccccc1)N[C@@H](C)C(=O)N1C(=O)N(C)C[C@H]1C(=O)O`, the outcome in test [1] was inactive. Besides, the Potency result in test [2], in test [3], in test [4], in test [6], in test [7] and in test [14] was “inactive” throughout. Also, the Potency entry in [15], in test [8], in test [9], in [10], in test [11] and in test [12] was “inactive” in each case. Moreover, the max activation in test [13] was -1.3%.
As for `Nc1nnc(-c2cccc(Cl)c2Cl)c(N)n1`, the outcome in [1] and in test [5] was inactive. Further, the Potency result in test [2], in test [3], in test [4], in test [6], in test [9] and in test [16] was “inactive” each time. For the same molecule, the Potency result in test [10] and in test [11] was “inactive” in each case.
In the case of `CC1(C)S[C@@H]2[C@H](N=CN3CCCCCC3)C(=O)N2[C@H]1C(=O)O`, the molecule was called inactive in [1] and in test [5]. The Potency entry in test [2], in test [3], in [4], in test [7], in test [14] and in [15] was “inactive” throughout. Further, the Potency entry in test [8], in test [9], in test [16], in test [10], in test [11] and in [12] was “inactive” in each case. Besides, the max activation in test [13] was -0.392%.
Regarding `O=C(O)Cc1ccc(Cl)cc1Cl`, the call in [1] and in test [5] was inactive. Also, the Potency result in [2], in [3], in test [4], in [6], in test [9] and in test [16] was “inactive” each time. In addition, the Potency result in test [10], in [11] and in test [12] was “inactive” each time. In addition, the Potency in test [8] is 31.7 µM (active).
